# Screening data from PubChem BioAssay.
# NPC1 prom act: qHTS Assay for NPC1 Promoter Activators | 320,000 compounds, 2.4% hits | AID 485313, 2010 | Huh7 NPC1 promoter luciferase reporter, 24 h | Potency, µM (top dose mostly 9.22 µM), for inactives: at the highest dose activation, most hits filed as activators; also: % of control where 0% means no effect; nearly all actives have a fitted effect of over 60% in size
#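 Luminescence from an NPC1 promoter-driven luciferase reporter in stably transfected Huh7 cells was measured after 24 h compound treatment at 37 °C, followed by 10 min ambient incubation with luciferase detection reagent.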
# Rab9 prom act: qHTS Assay for Rab9 Promoter Activators | Huh7 Rab9 promoter-luciferase reporter, luminescence, 24 h | Potency, µM (titrated, usually from 9.22 µM), for the others: top-dose activation, negative = inhibition, usual class: activators | AID 485297, 2010 | 320,000 compounds, 2.8% hits; also: % of control where 0% means no effect; nearly all actives have a fitted effect of over 60% in size
#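 Huh7 cells stably carrying Rab9 promoter–luciferase reporter, plated 1500 cells/well, compound added after 2 h and incubated 24 h at 37 °C; luciferase luminescence then read after 10 min with detection reagent.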
# ELG1 genotox: qHTS screen for small molecules that induce genotoxicity in human embryonic kidney (HEK293T) cells expressing luciferase-tagged ELG1; HEK293T ELG1-luciferase reporter, luminescence, 16 h; 330,000 compounds, 1.3% hits; Potency, µM (titrated, usually from 46 µM), for inactives: at the top dose activity change, positive = activation, actives largely listed as activators; AID 504466, 2011; also: % of control where 0% means no effect; nearly all actives have a fitted effect of over 60% in size
#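 Quantitative HTS format in 1536-well plates. HEK293T ELG1-luciferase reporter cells receive test compound and are incubated 16 hr at 37 °C, 5% CO2; ONE-Glo added, 30 min room temperature, then luminescence read.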
# FLuc modulator: qHTS profiling assay for firefly luciferase inhibitor/activator using purifed enzyme and Km concentrations of substrates (counterscreen for miR-21 project). Luciferin 4-monooxygenase (Photinus pyralis), P08659. purified FLuc, Km substrates, luminescence inhibition. Potency, µM (highest dose often 57.5 µM), for inactives: at the highest dose activity change, negative = inhibition, actives largely listed as inhibitors. 360,000 compounds, 6.9% hits. AID 588342, 2011;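 also: plate controls were vehicle for no effect and reference inhibitor for full effect; nearly all actives have a fitted effect of over 55% in size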
# Target sequence (P08659 whole entry, looked up): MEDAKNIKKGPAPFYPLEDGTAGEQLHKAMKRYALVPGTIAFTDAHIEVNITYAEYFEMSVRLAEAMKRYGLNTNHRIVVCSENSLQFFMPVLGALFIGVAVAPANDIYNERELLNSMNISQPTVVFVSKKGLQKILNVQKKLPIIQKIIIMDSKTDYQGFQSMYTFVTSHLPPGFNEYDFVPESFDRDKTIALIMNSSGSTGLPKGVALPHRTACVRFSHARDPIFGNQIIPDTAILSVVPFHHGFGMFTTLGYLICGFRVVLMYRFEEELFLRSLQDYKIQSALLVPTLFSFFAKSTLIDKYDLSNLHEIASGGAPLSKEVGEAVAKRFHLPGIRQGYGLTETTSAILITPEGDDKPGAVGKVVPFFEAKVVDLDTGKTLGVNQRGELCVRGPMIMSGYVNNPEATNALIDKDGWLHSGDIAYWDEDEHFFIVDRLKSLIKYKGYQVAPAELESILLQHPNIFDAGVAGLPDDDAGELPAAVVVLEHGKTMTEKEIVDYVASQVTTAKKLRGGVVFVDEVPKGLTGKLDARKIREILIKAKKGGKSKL
#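 Biochemical qHTS of compounds, final roughly 60 µM downward over six points, against 10 nM purified firefly luciferase using Km concentrations of substrates (10 uM D-luciferin, 10 uM ATP) in Tris acetate pH 7.5 buffer; luminescence output.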
# SMN2 splice up: qHTS Assay for Enhancers of SMN2 Splice Variant Expression; Potency, µM (titrated, usually from 46.1 µM), without a hit: at the highest dose activity change, positive = activation, actives largely listed as activators; HEK293 SMN2-luciferase splicing reporter, luminescence, 30-36 h; 210,000 compounds, 2.8% hits; AID 1458, 2008; also: % of control where 0% means no effect; nearly all actives have a fitted effect of over 55% in size
#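 qHTS luciferase splicing reporter: luminescence rises when SMN2 exon 7 is included in transfected HEK293 cells. Compound exposure lasted 30-36 h at 37C, with 4.5 mM final sodium butyrate as control, followed by a ONE-Glo read.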
# * hit, by the source's call; ? = inconclusive; · = not tested or not shown; [ ] = remark or other dose. An excerpt weighted towards active compounds, which were near 7.5% of everything screened. Calls follow the shape of the dose curve; as a rule, active = well fitted curve in the direction sought with a large enough effect; inconclusive = small, poorly fitted or top-dose-only effect, or another doubt; inactive = no such curve, though single readings can be large; an effect the other way counts as inactive or inconclusive. Potency is read from the fitted curve at half-maximal effect.
SMILES,NPC1 prom act,Rab9 prom act,ELG1 genotox,FLuc modulator,SMN2 splice up
O/N=C/c1cc(Br)cc(Br)c1OCc1ccccc1,-8.5%,-7.5%,0.7%,3.9%,-19.7%
CC1(NC(=O)/C=C/c2nc3ccccc3s2)CCS(=O)(=O)C1 (configuration not stated),2.1%,2.0%,1.1%,?,·
CCC(=O)N1CC2(CC(c3cccc(NC(=O)COc4ccc(Cl)cc4)c3)=NO2)C[C@@H]1C(N)=O (some centres not stated),1.8%,-2.4%,-3.3%,16.9µM*,·
CC(=O)c1cccc(NC(=O)C(=O)c2cn(CC(=O)N3CCCCC3)c3ccccc23)c1,7.5%,20.1%,-3.6%,8.49µM*,-8.1%
CCC(=O)Nc1ccc(-c2csc(NNC(C)=O)n2)cc1,-4.5%,-3.1%,-0.3%,-7.2%,-9.6%
O=C(N/N=C1/CC2CCC1C2)c1cc2ccccc2cc1O (configuration not stated),15.6%,4.0%,-2.7%,15.1µM*,·
COc1cccc(C2=CC(c3cccs3)n3nnnc3N2)c1 (configuration not stated),-20.5%,-4.5%,16.4µM*,3.0%,13.9%
c1ccc2c(Nc3nc4c(s3)CCCC4)cccc2c1,?,3.55µM*,?,4.78µM*,?
O=C(Nc1cccc(S(=O)(=O)N2CCCC2)c1)c1ccc2c(=O)n3c(nc2c1)CCCCC3,-5.9%,-22.0%,-9.8%,12µM*,-57.4%
O=C(/C=C\N1CCOCC1)c1ccc(Br)cc1,?,?,?,15.1µM*,·
COc1ccccc1/C=C/C=N/NC(=O)c1cc(-c2ccco2)[nH]n1,-2.7%,-0.3%,-4.9%,16.9µM*,·
COc1ccc(-c2nc(SCC(=O)NCCc3ccccc3)n[nH]2)cc1,·,·,·,16.9µM*,·
Nc1nc(-c2ccccn2)nc(N)c1Cc1ccccc1F,?,?,-5.3%,15.1µM*,27.6%
Cc1cccc(/C=N/NC(=O)c2ccc(Br)cc2)c1,13.9%,?,?,3.38µM*,?
O=c1[nH]c2ccc(NCc3ccccc3F)cc2[nH]1,·,·,·,0.8%,-19.2%
Cc1ccc(CC(=O)NC2CCN(Cc3ccccc3)CC2)cc1,-1.3%,-0.2%,-9.1%,-2.4%,·
COc1ccccc1NC(=O)c1cnc(SCC(=O)N2CCCc3ccccc32)n(C)c1=O,·,·,·,1.69µM*,·
CS(=O)(=O)c1cccc(C(=O)OCC(=O)c2ccc3c(c2)OCCO3)c1,-0.3%,10.4%,4.3%,1.69µM*,·
Cc1ccc(-c2nc(NCc3cccnc3)c3ccccc3n2)cc1,4.8%,4.4%,0.6%,?,5.6%
CCOC(=O)c1cc(=O)n2nc(-c3ccc(C)cc3)nc2s1,0.3%,2.0%,0.1%,3.01µM*,1.3%
CCOC(=O)N1N=C(CC)CC1(O)C(F)(F)F (configuration not stated),-4.9%,0.6%,0.7%,10.7%,2.5%
O=C(COc1ccc(Br)cc1)Nc1ccc(-c2nnc(-c3ccco3)o2)cc1,3.98µM*,2.24µM*,13.4%,0.7%,8.91µM*
COc1cccc(C2C=C(Nc3ccccc3)C(=O)N2c2ccccc2)c1 (configuration not stated),-0.1%,-4.3%,4.4%,-4.1%,2.6%
CCCCN=C1NN=C(c2ccc3c(c2)OCCO3)CS1,1.26µM*,0.891µM*,1.83µM*,3.01µM*,·
COc1ccc(C(=O)Nc2nc3cc(OC)c(OC)cc3c(=O)[nH]2)cc1,-2.1%,-1.9%,0.8%,0.8%,-29.9%
SMILES,NPC1 prom act,Rab9 prom act,ELG1 genotox,FLuc modulator,SMN2 splice up
CC(=O)c1cccc(NC(=O)CCCSc2ccccc2)c1,-0.4%,-3.4%,-0.3%,?,·
Cc1c(C(=O)N(Cc2ccc(F)cc2)C2CCS(=O)(=O)C2)oc2ccccc12 (configuration not stated),-2.5%,-0.2%,-2.5%,0.6%,·
CCOC(=O)N1CCN(C(=O)c2ccc3c(c2)sc2nc(-c4ccccc4)cn23)CC1,3.55µM*,3.16µM*,1.3%,21.3µM*,-32.2%
CCc1nn(CC(=O)NCCCN2CCc3ccccc3C2)c(=O)c2cc3sccc3n12,0.1%,-3.6%,-3.0%,3.5%,-18.7%
O=C(NCc1cc([N+](=O)[O-])ccc1O)c1cccnc1Sc1ccccc1Cl,-4.8%,-4.7%,-7.9%,15.1µM*,·
Cc1cc(C)cc(NC(=O)C2CCCN(c3ncccn3)C2)c1 (configuration not stated),-2.2%,-0.8%,-10.2%,-1.9%,·
CCOc1ccccc1Oc1nc(-c2ccccc2O)nc2ccccc12,-3.7%,2.4%,-5.2%,-0.5%,·
CCN(CC)C(=O)CSc1nnc(-c2ccccc2)o1,?,3.55µM*,16.4µM*,?,-15.7%
COc1cccc(/C=C/C(=O)Nc2ccc(N3CCOCC3)cc2)c1OC,27.9%,?,?,?,·
CCCC(=O)N(Cc1cc(=O)[nH]c2ccccc12)c1ccccc1OC,1.4%,9.5%,-0.6%,0.1%,·
Cc1c(C(=O)NCc2ccc(Cl)cc2)sc2nc3n(c(=O)c12)CCC3,·,·,·,-10.6%,·
Cc1ccc(NC(=O)COC(=O)CCc2c[nH]c(=O)[nH]2)cc1,-1.3%,-5.3%,2.4%,0.2%,-1.1%
O=C(NCc1ccc(Cl)cc1)c1noc2c1CCCC2,4.6%,2.7%,?,-12.0%,-9.5%
CN1CCC(=O)N([C@H](CC#N)c2ccccc2)CC1,2.3%,3.7%,3.2%,5.3%,·
Cc1cc(C)c2c(N)c(C(=O)Nc3ccccc3C(F)(F)F)sc2n1,·,·,·,-15.3%,·
Cc1cc(NC(=O)CSc2ccc(-c3nc4cc(C)c(C)cc4[nH]3)cn2)no1,2µM*,0.447µM*,?,0.19µM*,-25.7%
CC(C)c1nnc(NC(=O)c2ccc3c(c2)OCO3)s1,0.447µM*,0.282µM*,?,1.35µM*,1µM*
COc1ccc(S(=O)(=O)N2CCCCC2)cc1NC(=O)c1ccc2ccccc2n1,0.8%,-4.8%,-0.1%,2.4%,0.6%
Cc1cccc(NC(=O)/C(C#N)=C/c2ccc(Sc3ccccc3)o2)c1C,-2.3%,-2.2%,-0.1%,-2.3%,-47.0%
CCc1ccc2oc(C(=O)Nc3nc(-c4ccccc4)ns3)c(C)c2c1,·,·,·,5.36µM*,?
COc1ccc(CC(=O)Nc2ccc(-c3csc(C)n3)cc2)cc1,1.4%,0.8%,1.9%,-5.7%,·
CCN(CC)C(=O)c1ccc(-c2cccs2)s1,2.51µM*,3.55µM*,?,10.7µM*,·
Cc1cc(NCCCn2ccnc2)n2ncc(-c3ccc(Cl)cc3)c2n1,0.447µM*,0.562µM*,?,0.953µM*,4.5%
Cn1c(=O)n(CCOc2ccc(Cl)cc2Cl)c2ccccc21,-0.3%,2.7%,14.6%,-15.8%,-14.9%
COc1ccc(N=Nc2ccc3ccccc3c2)c(O)c1,3.16µM*,3.98µM*,0.92µM*,0.379µM*,·
O=C(Nc1ccccc1C(F)(F)F)NC1CCCCC1,0.4%,14.5%,0.2%,-0.1%,-14.9%
O=C(Nc1ccc(F)cc1F)c1csc(-c2ccncc2)n1,14.5%,11.2%,8.8%,?,8.7%
